Our source for the activation factor and activity change, negative = activation values is PubChem BioAssay AID434970 (Sanford-Burnham Center for Chemical Genomics, 2010).

About 310 (2.8%) of roughly 11,000 compounds were called active. This is one part of a sample in which actives are shown more often than they occur. No stated cut-off is given here; in the data, active means activity change below about -85%; inactive means the rest.

This assay has as its system intestinal alkaline phosphatase [Mus musculus]. The assay is described as follows: activators of mouse IAP, confirmation, biochemical, luminescence, single concentration (AID 434970). Particulars: purified mouse IAP, CDP-Star luminescence, 30 min, at 10 µM; activation factor: measured here: IAP activation factor, stronger effect = higher value; activity change, negative = activation: stronger effect = lower value.
On to `COc1ccc(Cl)cc1NC(=S)NCCSc1ccc(C)cc1`, for which the activation factor came out at 1.43 and the activity change, negative = activation is -42.5% (inactive).
On the same counts, the results for `C=CCC1[C@H](C)[C@H]2[C@@H]3CC[C@@H](C3)[C@H]2CN1S(=O)(=O)c1ccc(C)cc1` (stereo not given in full) are 1.12 and -11.8% (inactive).
On the same counts, the results for `Cc1cc(-c2csc(NC(=O)c3ccc(=O)[nH]c3)n2)c(C)n1Cc1ccco1` are 0.347 and 65.4% (inactive).
In the case of `CC1(C)Cc2noc(N)c2C(C)(C)N1OC(=O)c1cccs1`, the activation factor amounted to 1.04 and the activity change, negative = activation was -3.75% (inactive).
Taken in the same sequence, the figures for `CCn1nc(C)c(CN2CCC(C(=O)Nc3cccc(-c4cccc(F)c4)c3)CC2)c1C` were 3.08 and -208% (active).
On the same counts, the results for `COc1ccccc1-c1cc(C(F)(F)F)nc(N2CCCC2)n1` are 0.939 and 6.15% (inactive).
On the same counts, the results for `Cc1cc(C)nc(-n2nc(C)c3c(C(F)(F)F)cc(=O)[nH]c32)n1` are 1.03 and -2.7% (inactive).
As to `Cc1ccc(S(=O)(=O)N(C)C[C@@H]2Oc3ccc(NC(=O)Nc4cccc5ccccc45)cc3C(=O)N([C@H](C)CO)C[C@H]2C)cc1`, the activation factor came to 2.13 and the activity change, negative = activation was -113% (active).
Taken in the same sequence, the figures for `Cc1noc2ncnc(Sc3c(Cl)cccc3Cl)c12` were 0.906 and 9.4% (inactive).
Taken in the same sequence, the figures for `Cc1cc(C)cc(NC(=O)NCc2c(-c3ccccc3)noc2C)c1` were 2.73 and -173% (active).
On to `C[C@H](CO)N1C[C@H](C)[C@@H](CN(C)C(=O)Nc2ccc(C(F)(F)F)cc2)Oc2ccc(NC(=O)NC3CCCCC3)cc2C1=O`, for which the activation factor came out at 1.76 and the activity change, negative = activation is -76.3% (inactive).
On the same counts, the results for `O=C(Nc1nc2ccc(S(=O)(=O)N3CCCCC3)cc2s1)C1CCCO1` (stereo not given) are 0.96 and 4.05% (inactive).
On the same counts, the results for `COc1cccc(-c2csc(N3CCN(C(=O)Nc4ccc(F)cc4)CC3)n2)c1` are 1.33 and -32.7% (inactive).
Taken in the same sequence, the figures for `O=C(Nc1cccc(Cl)c1)Nc1nc(-c2ccc(Cl)cc2)cs1` were 2.1 and -110% (active).
For `O=C(COc1c(F)c(F)cc(F)c1F)NC(=O)NC1CCCC1`, the activation factor came out at 1.08 and the activity change, negative = activation is -7.8% (inactive).
On the same counts, the results for `O=C(NNS(=O)(=O)c1ccc(Cl)cc1)C1CCN(Cc2ccccc2)CC1` are 1.1 and -9.8% (inactive).
Taken in the same sequence, the figures for `O=C(c1cc(-c2cccs2)on1)N1CCN(C(c2ccccc2)c2ccccc2)CC1` were 0.971 and 2.95% (inactive).
Taken in the same sequence, the figures for `Cc1ccc(NC(=O)CSCC(=O)O)c(C)c1` were 1.07 and -7.15% (inactive).
As for `Cc1nc(CC(=O)Nc2nc(-c3ccccc3)cs2)cs1`, the activation factor was 0.961 and the activity change, negative = activation was 3.9% (inactive).
On the same counts, the results for `COc1ccc(S(=O)(=O)N2CCC(C(=O)Nc3cccc(Cl)c3)CC2)cc1OC` are 1.62 and -61.7% (inactive).
On the same counts, the results for `O=C(NCCc1ccc(Cl)cc1)c1cccnc1` are 0.957 and 4.3% (inactive).
Taken in the same sequence, the figures for `CC(NC(=O)Nc1ccc(Cl)cc1)c1ccc2c(c1)OCO2` (stereo not given) were 2.53 and -153% (active).
`COc1ccc(CC(=O)N[C@@H]2c3ccccc3CC[C@@H]2OCc2ccccc2)cc1`: the activation factor came to 1.19 and the activity change, negative = activation is -18.9% (inactive).
Taken in the same sequence, the figures for `COC(=O)C1=NN(c2ccccc2)C2(S1)SC(C(C)=O)=C(C)N2c1ccccc1` (stereo not given) were 0.92 and 8% (inactive).
Taken in the same sequence, the figures for `Cc1ccc(NC(=O)N/C=C/c2ccc(Cl)cc2)cc1` were 1.09 and -9.1% (inactive).
